High-throughput results from PubChem.
Rows were chosen to be rich in hits. Some 2.1% of all compounds tested hit in one or more screens of this group.
Abeta yeast res: compounds reversing amyloid beta toxicity in yeast | yeast expressing A-beta42, growth rescue, OD600, 48 h; response scale: 0% DMSO, 100% iron-clioquinol control | Potency, µM (titrated, usually from 46.1 µM), actives largely listed as activators | actives 0.063% (n = 410,000) | AID 1347071; also: nearly all actives have a fitted effect of over 55% in size
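Yeast growth medium received pinned compounds, then yeast cells expressing toxic A-beta were added; plates incubated at 30 C for 48 hr. Growth read as absorbance at 600 nm, normalized to DMSO and equimolar FeCl3 plus clioquinol controls.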
aSyn yeast inh: inhibitors of alpha-synuclein toxicity in yeast; AID 652106; Potency, µM (highest dose often 46.1 µM), actives largely listed as activators; actives 0.14% (n = 370,000); Yeast expressing alpha-synuclein, growth rescue, BacTiter-Glo, 24 h; also: nearly all actives have a fitted effect of over 65% in size
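Readout is rescue of growth in alpha-synuclein-expressing yeast, so inhibitors of toxicity appear as activators. Growth after 24 hr at 30 deg C in galactose medium is quantified by luminescence.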
TDP-43 yeast inh: rescues yeast growth from TDP-43 toxicity | actives 1.8% (n = 410,000) | TDP-43 expressing yeast growth rescue, BacTiter-Glo, 24 h | Potency, µM (series often up to 46.1 µM), actives largely listed as activators | AID 652104; also: nearly all actives have a fitted effect of over 50% in size
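Cell-based yeast growth screen: TDP-43 expression induced in galactose, inoculum OD600=0.02 after raffinose pregrowth to mid-log. Read-out BacTiter-Glo luminescence at 24 hr, 30 deg C; inhibition of toxicity seen as signal increase.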
FUS yeast rescue: FUS proteinopathy suppression in yeast; S. cerevisiae FUS-expressing, growth rescue, OD600, 24 h; Potency, µM (titrated, usually from 76.6 µM), actives largely listed as activators; actives 0.24% (n = 390,000); AID 1347120; also: nearly all actives have a fitted effect of over 55% in size
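Absorbance at 600 nm, taken 24hr after compound addition, measured rescue of FUS-yeast growth at 30C. Induction used 2% galactose with seeding at OD 0.005. Controls: CP55940 from 92uM final, DMSO only.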
Hits are given with their value; [ ] = remark or other dose. Calls follow the shape of the dose curve; as a rule, active = well fitted curve in the direction sought with a large enough effect; inconclusive = small, poorly fitted or top-dose-only effect, or another doubt; inactive = no such curve, though single readings can be large; an effect the other way counts as inactive or inconclusive.

Results for COc1ccc(NC(=O)c2ccc(-c3ccccc3C(F)(F)F)o2)cc1 ?
Abeta yeast res: inactive; aSyn yeast inh: inactive; TDP-43 yeast inh: 13µM; FUS yeast rescue: inactive

Results for O=C(/C=C/c1ccc(Cl)cc1Cl)c1nc2ccccc2[nH]1 ?
Abeta yeast res: inactive; aSyn yeast inh: inactive; TDP-43 yeast inh: 11µM; FUS yeast rescue: inactive

What do the screens show for `Oc1ccc(-c2c(C3=CCCCC3)sc3ccccc23)cc1`?
Abeta yeast res: inactive; aSyn yeast inh: inactive; TDP-43 yeast inh: 20µM; FUS yeast rescue: inactive

Results for COc1ccc(Cc2nn3c(-c4cc(OC)c(OC)c(OC)c4)nnc3s2)cc1 ?
Abeta yeast res: inactive; aSyn yeast inh: inactive; TDP-43 yeast inh: 22µM; FUS yeast rescue: inconclusive

What do the screens show for `COc1cc(C(O)c2nc(-c3cc4ccccc4o3)cs2)ccc1F` (stereo not given)?
Abeta yeast res: inconclusive; aSyn yeast inh: inactive; TDP-43 yeast inh: inactive; FUS yeast rescue: inactive

What do the screens show for `O=S(=O)(c1ccccc1)N1CCN(c2ncccn2)CC1`?
Abeta yeast res: inactive; aSyn yeast inh: inactive; TDP-43 yeast inh: inactive; FUS yeast rescue: inactive

Results for O=C(COCc1cc(-c2cccs2)on1)NCc1ccccc1Cl ?
Abeta yeast res: inactive; TDP-43 yeast inh: 13µM; FUS yeast rescue: inactive

Results for Cc1ccc(Cl)cc1N1CCN(C(=O)c2ccc(CS(=O)Cc3ccc(Cl)cc3)o2)CC1 (stereo not given) ?
Abeta yeast res: inactive; aSyn yeast inh: inconclusive; TDP-43 yeast inh: 20µM; FUS yeast rescue: inconclusive

Results for Cc1ccc(-c2ccc(=O)n(CC(=O)Nc3cccc(C#N)c3)n2)cc1 ?
Abeta yeast res: inactive; TDP-43 yeast inh: inactive; FUS yeast rescue: inactive

How did O=C(Nc1nc2ccccc2s1)c1cnccn1 do in these assays?
Abeta yeast res: inactive; aSyn yeast inh: inactive; TDP-43 yeast inh: inactive; FUS yeast rescue: inactive

Results for C1=Nc2ccccc2/C1=C/c1c[nH]c2ccccc12 ?
aSyn yeast inh: inactive

Results for COc1ccc(S(=O)(=O)N2CCC(C(N)=O)CC2)c2ccccc12 ?
Abeta yeast res: inactive[9.22 µM]; aSyn yeast inh: inactive; TDP-43 yeast inh: inactive; FUS yeast rescue: inactive

What do the screens show for `Cc1cccc(NC(=O)c2ccc(CNS(=O)(=O)c3ccc4c(c3)C(C)(C)C(=O)N4C)cc2)c1`?
Abeta yeast res: inactive; TDP-43 yeast inh: inactive; FUS yeast rescue: inactive

Results for COC(=O)[C@]12C[C@H](CC(=O)NCCC(C)C)C(=O)N(Cc3cccc4ccccc34)C1=C[C@H](C(C)(C)C)O[C@@H]2C ?
FUS yeast rescue: 22µM

How did O=C(Nc1cccc(C(F)(F)F)c1)c1cnn(-c2cccc(F)c2)c1C1CCNCC1 do in these assays?
Abeta yeast res: inactive; TDP-43 yeast inh: inactive; FUS yeast rescue: inactive

What do the screens show for `O=C(NC(=S)N1CCN(c2ccc([N+](=O)[O-])cc2Cl)CC1)c1ccco1`?
Abeta yeast res: inactive; aSyn yeast inh: inactive; TDP-43 yeast inh: inactive

Results for O=C(Cc1ccccc1F)Nc1ccc(SC(F)F)cc1 ?
Abeta yeast res: inactive; aSyn yeast inh: inactive; TDP-43 yeast inh: inactive[0.397 µM]; FUS yeast rescue: inactive

Results for CCOc1cccc(/C=C/c2ccc3cccc(O)c3n2)c1O ?
Abeta yeast res: inactive; aSyn yeast inh: inactive; TDP-43 yeast inh: 11µM; FUS yeast rescue: inactive

Results for COc1ccc(S[C@]2(C(=O)N3CCCC3)CC(=O)N(C(=O)C3CC3)[C@@H]2c2ccc(OC)cc2)cc1 ?
FUS yeast rescue: inactive

How did CCC(=C(c1ccc(OC)cc1)c1ccc(OC)cc1)c1cn(CC(O)CN(CCO)CCO)c2ccccc12 (stereo not given) do in these assays?
Abeta yeast res: inactive; aSyn yeast inh: inactive; TDP-43 yeast inh: inactive; FUS yeast rescue: 28.2µM

What do the screens show for `CNS(=O)(=O)c1cccc(C(=O)OCc2csc(-c3ccccc3)n2)c1`?
Abeta yeast res: inactive; aSyn yeast inh: inactive; TDP-43 yeast inh: 16µM

How did COc1ccc(CN2CCC(CNC(=O)NC3CCCC3)CC2)cc1 do in these assays?
FUS yeast rescue: inactive

What do the screens show for `Clc1ccc(Oc2nnnn2-c2ccccc2)cc1`?
Abeta yeast res: inactive; aSyn yeast inh: inactive; TDP-43 yeast inh: 11µM; FUS yeast rescue: inactive

How did COc1ccc(OC)c(NC(=O)N2CCN(S(=O)(=O)c3ccc4c(ccn4C)c3)CC2)c1 do in these assays?
Abeta yeast res: inactive; aSyn yeast inh: inconclusive; TDP-43 yeast inh: inactive; FUS yeast rescue: inconclusive

Results for COC(=O)c1ccc(Cn2c(SCC(=O)NCc3ccccc3)nc3ccccc32)cc1 ?
Abeta yeast res: inactive; TDP-43 yeast inh: 35µM; FUS yeast rescue: inconclusive

How did CN(N=O)c1ccc(C=C2C=Cc3ccccc32)cc1 do in these assays?
Abeta yeast res: inactive; aSyn yeast inh: inactive; TDP-43 yeast inh: inactive

How did Cc1csc(NC(=O)c2cc(-c3ccccc3)nc3ccccc23)n1 do in these assays?
Abeta yeast res: inactive; aSyn yeast inh: inactive; TDP-43 yeast inh: 17.8µM

What do the screens show for `O=C(Cc1csc2ccccc12)NCc1ccc(F)cc1`?
Abeta yeast res: inactive; TDP-43 yeast inh: 12.6µM; FUS yeast rescue: inactive

Results for CN(Cc1ccccc1)S(=O)(=O)c1cccc(C(=O)OCc2ccc(Oc3ccccc3)cc2)c1 ?
FUS yeast rescue: inactive

Results for O=C(CNCc1ccccc1[N+](=O)[O-])N1CCC2(CC1)OCCO2 ?
FUS yeast rescue: inactive

How did CC1(C(=O)Nc2ccc(F)cc2F)CCN1C(=O)Cc1ccc(Cl)cc1Cl (stereo not given) do in these assays?
Abeta yeast res: inactive; aSyn yeast inh: inactive; TDP-43 yeast inh: 16µM; FUS yeast rescue: inactive

What do the screens show for `Cc1ccc(S(=O)(=O)N2CCN(c3cc(-c4cccs4)nc4ccccc34)CC2)cc1`?
aSyn yeast inh: inactive

How did N#Cc1c(NCc2ccccc2)ccnc1Cl do in these assays?
Abeta yeast res: inactive; aSyn yeast inh: inactive; TDP-43 yeast inh: 14µM; FUS yeast rescue: inactive

What do the screens show for `COc1cc2nc(N3CCCN(C)CC3)nc(NC3CCN(C)C3)c2cc1OC` (stereo not given)?
aSyn yeast inh: inactive

Results for O=C(CSc1ncccn1)NCc1ccc(F)cc1 ?
Abeta yeast res: inactive; aSyn yeast inh: inactive; TDP-43 yeast inh: 15.8µM; FUS yeast rescue: inactive

What do the screens show for `O=C(Nc1nnc(-c2ccc3c(c2)CCCC3)o1)c1ccc(Cl)cc1Cl`?
Abeta yeast res: inconclusive; aSyn yeast inh: inconclusive; TDP-43 yeast inh: 4µM; FUS yeast rescue: inactive

What do the screens show for `COC(=O)C1=C(C)N(Cc2ccccc2)C(=S)N[C@H]1c1cccc(F)c1`?
Abeta yeast res: inactive; aSyn yeast inh: inconclusive; TDP-43 yeast inh: 11.2µM; FUS yeast rescue: inconclusive

Results for CCCCCCCCOc1ccc(C(=O)O)cc1 ?
Abeta yeast res: inactive; aSyn yeast inh: inactive; TDP-43 yeast inh: inactive; FUS yeast rescue: inactive

What do the screens show for `CCN(CC)c1ccc(/C=C/C2=C3C=CC=CC3NC=C2)cc1` (stereo not given)?
aSyn yeast inh: inactive

Results for CCOC(=O)C1CCCN(S(=O)(=O)c2cc3c(cc2Br)CCN3C(=O)CC)C1 (stereo not given) ?
FUS yeast rescue: inactive

How did Cc1ccc(Cl)cc1N1CCN(C(=O)c2cc3ccc4cccnc4c3[nH]2)CC1 do in these assays?
Abeta yeast res: inactive; TDP-43 yeast inh: 20µM; FUS yeast rescue: inactive
